Screening data deposited in PubChem BioAssay by National Center for Advancing Translational Sciences (NCATS).
This is a sample that favours compounds with a hit; in the whole collection about 10% have one here.
SW480 rerep: A quantitative high throughput screen for small molecules that induce DNA re-replication in SW480 colon adenocarcinoma cells; SW480 DNA re-replication, Hoechst DNA content imaging, 48 h; Potency, µM (top dose mostly 46.1 µM), without a hit: at the highest dose re-replication activation, actives largely listed as activators; 340,000 tested, 1.8% active; AID 624297, 2012; further: % of control where 0% means no effect; nearly all actives have a fitted effect of over 55% in size
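DNA re-replication was detected as more nuclei of elevated Hoechst intensity after 48 hr exposure to compound (23 nL pinned per well of 250 cells).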
MCF10A rereplic: A quantitative high throughput screen for small molecules that induce DNA re-replication in MCF 10a normal breast cells; MCF 10A DNA re-replication, Hoechst nuclear intensity, 48 h; Potency, µM (series often up to 46.1 µM), for the others: at the highest dose activity, positive = re-replication, hits mostly activators; 350,000 tested, 2.9% active; further: % of control where 0% means no effect; nearly all actives have a fitted effect of over 50% in size
Gal4-VP16 FLuc: VP16 counterscreen qHTS for inhibitors of ROR gamma transcriptional activity; Drosophila S2 Gal4-VP16 UAS-luciferase, luminescence, 20 h; Potency, µM (series often up to 53.6 µM), for the others: top-dose activity, negative = inhibition, usual class: inhibitors; 310,000 tested, 3.5% active;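 further: Gal4-VP16 expression switched on by copper sulfate through the metallothionein promoter; on the % scale 0 is the no-effect control and ±100 the full control effect; nearly all actives have a fitted effect of over 50% in size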
RORg inh: qHTS for inhibitors of ROR gamma transcriptional activity. 310,000 tested, 5.4% active. Drosophila S2 Gal4-RORgamma UAS-luciferase reporter, 20 h. AID 2551, 2010. Nuclear receptor ROR-gamma (Mus musculus), P51450. Potency, µM (highest dose often 53.6 µM), without a hit: at the highest dose activity change, negative = inhibition, actives largely listed as inhibitors; further: on the % scale 0 is the no-effect control and ±100 the full control effect; nearly all actives have a fitted effect of over 60% in size
Target sequence (P51450 whole entry, looked up, the tested form may be a part): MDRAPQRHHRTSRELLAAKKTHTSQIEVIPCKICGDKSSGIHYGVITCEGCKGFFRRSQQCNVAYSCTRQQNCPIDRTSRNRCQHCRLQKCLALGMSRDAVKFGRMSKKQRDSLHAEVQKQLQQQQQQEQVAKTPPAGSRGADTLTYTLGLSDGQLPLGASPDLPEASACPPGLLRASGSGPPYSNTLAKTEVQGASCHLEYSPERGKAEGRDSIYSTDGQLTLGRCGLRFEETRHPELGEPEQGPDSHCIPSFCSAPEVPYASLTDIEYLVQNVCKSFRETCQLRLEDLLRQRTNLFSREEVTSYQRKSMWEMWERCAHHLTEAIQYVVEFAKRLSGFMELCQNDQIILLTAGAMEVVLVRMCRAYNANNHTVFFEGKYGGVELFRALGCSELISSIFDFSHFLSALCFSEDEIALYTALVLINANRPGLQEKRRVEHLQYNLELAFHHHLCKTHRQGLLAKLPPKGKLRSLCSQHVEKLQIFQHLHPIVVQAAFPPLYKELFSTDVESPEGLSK
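In this cell-based reporter format, copper sulfate (700 uM final) drives Gal4–ROR gamma fusion expression from a metallothionein promoter in Drosophila Schneider cells; compounds preincubated 1 hr, reporter read after 20 hr at ambient temperature.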
ELG1 DNA repair: qHTS screen for small molecules that inhibit ELG1-dependent DNA repair in human embryonic kidney (HEK293T) cells expressing luciferase-tagged ELG1. HEK293T ELG1-luciferase reporter, luminescence, 16 h; DNA damage induced by 5-fluorouridine. Potency, µM (titrated, usually from 46.1 µM), for the others: at the highest dose activity change, negative = inhibition, hits mostly inhibitors. 330,000 tested, 2.3% active. AID 504467, 2011; further: on the % scale 0 is the no-effect control and ±100 the full control effect; nearly all actives have a fitted effect of over 55% in size
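Step one: seed 2,000 cells per well. Step two: pin-transfer compound or DMSO alongside 5-fluorouridine. Step three: incubate 16 hr, 37 °C, 5% CO2. Step four: add ONE-Glo, wait 30 min, read luminescence.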
* marks the source's active call; other numbers are inactive results; u = inconclusive; x = not tested or not shown; [ ] = another dose, or the depositor's remark. The call rests on the fitted dose curve; in most records, active means well fitted curve in the direction sought with a large enough effect; inconclusive means small, poorly fitted or top-dose-only effect, or another doubt; inactive means no such curve, though single readings can be large; an effect the other way counts as inactive or inconclusive. Potency means the concentration at half of the fitted maximal effect.

SMILES	SW480 rerep	MCF10A rereplic	Gal4-VP16 FLuc	RORg inh	ELG1 DNA repair
CCn1c(SCC(=O)Nc2nccs2)nnc1-c1ccc(S(=O)(=O)N2CCCCCC2)cc1	14.0%	27.5%	4.9%	-14.1%	20.6µM*
COc1ccccc1/C=N/NC(=O)c1ccc(-c2ccccc2)cc1	6.3%	18.4µM*	u	11.2µM*	u
COc1ccc(OC)c(N2C(=O)CCCC2=O)c1	-7.6%	u	1.8%	11.2µM*	-5.4%
COc1ccc(-c2cn[nH]c2-c2ccc(OCc3ccccc3)cc2O)cc1OC	u	u	-2.4%	7.4%	13µM*
COc1ccccc1N1CCN(C2CCCN(C(=O)Cn3cccn3)C2)CC1 (stereo unspecified)	4.7%	1.0%	-1.1%	3.7%	-3.9%
Cc1ccc(C(=O)OCC(=O)Nc2sccc2C(N)=O)cc1NC(=O)c1ccco1	-2.2%	5.6%	1.8%	5.3%	8.2µM*
Cc1cccn2c(=O)c3cc(C(=O)NC4CCCC4)c(=N)n(Cc4ccc(F)cc4)c3nc12	4.61µM*	2.31µM*	-4.9%	0.0%	-7.0%
C=CCNC(=S)NC(=O)c1ccc(C)c(Br)c1	-4.2%	-3.1%	u	u	u
CCSc1nnc(NC(=O)[C@@H](NC(=O)c2cc(OC)cc(OC)c2)C(C)C)s1	-4.8%	-2.3%	5.2%	15.6%	-13.4%
CC1C/C(=N/Nc2nc3ccccc3[nH]2)CC(C)(C)C1 (stereo unspecified)	u	u	8.91µM*	3.16µM*	18.1%
Cc1nnc(SCC(=O)Nc2ncc(Cl)cc2Cl)n1Cc1ccccc1	-4.1%	-7.5%	u	3.98µM*	16.3%
Cc1cc(C(=O)CSc2nnc(NCc3ccccc3)s2)c(C)n1C	u	u	-10.5%	13.1%	-35.5%
C=CCn1c(SCC(=O)Nc2nc3ccccc3s2)nc(O)c(CC)c1=O	0.1%	3.3%	1.4%	37.2%	-23.4%
COc1ccc(-c2cn[nH]c2-c2ccc(OCc3ccc(F)cc3)cc2O)cc1OC	18.4µM*	20.6µM*	3.55µM*	1.58µM*	u
COc1cc(/C=N/NC(=Nc2ccc(C)cc2)c2nc3ccccc3s2)ccc1O	u	u	u	7.08µM*	u
CCN(CC)CCNC(=O)c1cc2c(=O)n(C)c3ccccc3c2s1	u	23.1µM*	-10.1%	-24.4%	u
CC(=O)Nc1ccc(-c2csc(-c3cccnc3)n2)cc1	7.6%	1.9%	u	u	u
COc1ccc(CSCCNC(=S)Nc2ccccc2)cc1Cl	-10.3%	1.7%	u	4.47µM*	u
Cc1nnc(SCC(=O)Nc2sccc2C(N)=O)n1Cc1ccccc1	10.5%	2.0%	-6.3%	4.47µM*	-0.6%
CC1CCCCC12NC(=O)N(CC(=O)NNC(=O)c1ccc(Br)cc1)C2=O (stereo unspecified)	-2.1%	-3.8%	x	x	3.9%
Cc1ccc(OCC(=O)N/N=C\c2cn(C)c3ccccc23)c([N+](=O)[O-])c1	u	16.8%	u	11.2µM*	u
N#CC1=C(N)SC(N)=C(C#N)C1C1C=CCCC1 (stereo unspecified)	-6.4%	1.8%	u	u	10.7%
C/C(=N\Nc1nc2ccccc2[nH]1)c1ccc2c(c1)OCO2	20.6µM*	u	11.2µM*	3.16µM*	-7.3%
CCCOc1cccc(-c2cc(C(=O)NNC(=S)NCC)c3ccccc3n2)c1	5.5%	u	u	u	17.5%
COc1ccc([C@H]2CC(=O)C=C(c3cccc4c3Oc3ccccc3S4)C2)cc1OC	0.8%	u	x	x	18.3µM*
SMILES	SW480 rerep	MCF10A rereplic	Gal4-VP16 FLuc	RORg inh	ELG1 DNA repair
O=C(/C=C/Sc1ccccc1)c1ccccc1	20.6µM*	5.17µM*	u	u	-24.6%
N#Cc1cc(NC(=O)c2ccc(F)cc2)c(=O)n2c1[nH]c1ccccc12	x	x	-5.2%	3.3%	6.51µM*
COc1ccc(C2c3c(-c4ccccc4O)n[nH]c3C(=O)N2CCc2ccc(OC)c(OC)c2)cc1 (stereo unspecified)	-3.4%	u	u	u	2.82µM*
COc1ccc([C@H]2CC(=O)C=C(c3cc(C=O)ccc3OC)C2)cc1	9.2µM*	u	x	x	-24.8%
O=C(Cc1ccc([N+](=O)[O-])cc1)N/N=C/c1ccc([N+](=O)[O-])o1	14.7%	3.0%	u	-22.3%	u
O=C(c1cnn2c(C(F)(F)F)cc(-c3ccc(F)cc3)nc12)N1CCc2ccccc2C1	u	u	u	u	1.3%
CCc1cccc2c(=O)c(C(=O)N3CCCCCC3)c[nH]c12	-13.2%	0.0%	0.7%	2.9%	14.8%
O=C(Nc1ncn[nH]1)c1cccc(F)c1	-11.6%	12.3%	x	x	10.8%
O=[N+]([O-])c1ccc2c(c1)ncn2-c1ccccc1	-43.8%	-40.8%	-1.2%	-7.1%	u
C=CCn1c(=S)[nH]c2ccccc2c1=O	-2.4%	26.1%	4.47µM*	5.62µM*	-4.0%
Cn1nc(-c2ccc(Cl)cc2)c2cc(C(=O)NCC3CCCO3)sc21 (stereo unspecified)	u	u	-8.7%	-18.9%	16.4µM*
O=C(Cc1cccc(F)c1)N1CCOCC1	-0.6%	3.2%	x	x	x
Cc1nc(NCc2ccccc2)c2cc[nH]c2n1	-17.4%	-5.6%	-27.1%	15.7%	-15.6%
O=C(NC(=S)N1CCCCC1)c1cccnc1	-7.6%	-1.4%	3.16µM*	0.708µM*	11.4%
S=C(NCCc1cccc(Cl)c1)NC1CCCCC1	u	0.8%	5.62µM*	4.47µM*	u
Cc1cccc(C(=O)N/N=C/c2ccc[nH]2)c1	-1.3%	0.1%	12.6µM*	7.94µM*	u
Cc1ccn2c(NC3CCCC3)c(-c3cccs3)nc2c1	u	u	-29.4%	10µM*	u
Cc1cccc(/N=C/c2nc(-c3ccccc3Br)oc2O)n1	4.11µM*	-17.5%	-1.0%	-44.2%	6.9%
O=C(CCNC(=O)c1ccccc1Cl)Nc1cccc(S(=O)(=O)N2CCCC2)c1	7.0%	17.7%	x	x	-15.6%
